In the library only some 1.2% were active in any assay of this set; here they are far more common.
RXFP1 antag: blocks the human relaxin receptor RXFP1 | Q9HBX9 | HEK293-RXFP1, relaxin-stimulated cAMP HTRF, 30 min; hits give low values | activity change, negative = inhibition, % at 57.5 µM | hit rate 0.59% among 350,000 | AID 1259400;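 active = activity change of -60% or lower, but not beyond a set lower limit; inconclusive = change between -60% and -40%, or beyond the set limit; inactive = change above -40%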; note: % is set by controls: 0 for no effect and ±100 for the full control effect
gsp antag: antagonizes gsp, the McCune-Albright syndrome mutation | gsp-mutant cells, cAMP HTRF, 30 min | Potency, µM (top dose mostly 76.9 µM), without a hit: top-dose activity change, negative = inhibition, actives largely listed as inhibitors | hit rate 0.4% among 340,000; calls by dose curve; cell line not stated here;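 note: intracellular cAMP measured with PDE inhibitor Ro 20-1724 present during compound exposure; potency is the fitted concentration of half-maximal effect; % is set by controls: 0 for no effect and ±100 for the full control effect; nearly all actives have a fitted effect of over 65% in size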
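HTRF cAMP measurement after 30 min RT detection following 30 min, 37C compound treatment alongside […] (added as 300 uM solution) in G418-selected cells seeded at 2000/well and grown 16–24 h.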
RXFP1 ag: activates the human relaxin receptor RXFP1; Q9HBX9; HEK293T-RXFP1 cAMP TR-FRET, 30 min; response scale: percent of porcine relaxin response, buffer zero; Potency, µM (doses to about 57.5 µM), for inactives: top-dose activation, most hits filed as activators; hit rate 0.3% among 370,000; active = well fitted activation curve with a large enough effect; inconclusive = small, poorly fitted or top-dose-only effect; note: potency is the fitted concentration of half-maximal effect; % is set by controls: 0 for no effect and ±100 for the full control effect; nearly all actives have a fitted effect of over 60% in size
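Agonist response is measured as cAMP accumulation in an RXFP1-transfected HEK293T line under PDE4 inhibition. Values are scaled between buffer-only and 29 nM porcine relaxin, and EC50s come from standard Hill equation fits.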
gsp agonist: gsp mutant agonism | hit rate 0.13% among 340,000 | gsp mutant cells, cAMP HTRF, 30 min | Potency, µM (top dose mostly 76.9 µM), inactives show top-dose activation (cAMP increase), actives largely listed as activators; active = well fitted activation curve with a large enough effect; inconclusive = small, poorly fitted or top-dose-only effect, or another doubt; inactive = no such curve, though single readings can be large or run the other way; cell line not stated here;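 note: phosphodiesterase inhibitor Ro 20-1724 added with compounds to block cAMP breakdown; potency is the fitted concentration of half-maximal effect; nearly all actives have a fitted effect of over 60% in size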
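Cells in DMEM/10% FBS with G418 were pretreated with compounds in DMSO plus […] (300 uM stock) for 30 min at 37C. cAMP was measured by HTRF (cAMP-d2 plus anti-cAMP antibody-K) after 30 min at room temperature.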
Akt phos inh: inhibitors of Akt phosphorylation. activity change, % for hits at 50 µM. hit rate 0.32% among 360,000. AID 651550. Neuro2A IGF-stimulated pAkt S473 HTRF, 20 min; hits give low values; in the data active = activity change below about -80%; inconclusive = mostly about -51% to -80%; note: % is set by controls: 0 for no effect and ±100 for the full control effect
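Single-point screen (50 µM final compound) in Neuro2A cells stimulated 20 min with 6 nM IGF at 37 deg C. After lysis, Ser473-phosphorylated Akt read by HTRF (ex 330 nm, em 615/665 nm) as the 665/615 ratio.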
* hit, by the source's call; i = inactive; ? = inconclusive; / = not tested or not shown; ! = not active in a repeat; [ ] = dose if it differs, or a comment.

SMILES	RXFP1 antag	gsp antag	RXFP1 ag	gsp agonist	Akt phos inh
O=S(=O)(c1ccc(Oc2ccc(Br)cc2)cc1)N1CCOCC1	-19	3%	1%	-5%	-113%*
O=S(=O)(Nc1nc2ccccc2nc1NCc1ccco1)c1ccc(Cl)cc1	-13	-23%	2%	?	i
O=C(Oc1ccc2c(c1)OCC2=O)c1ccc(Cl)cc1	-60*	5%	0%	-21%[15.4 µM]	i
C#CC(C)(C)NS(=O)(=O)c1cc(-c2nnc(Nc3ccc(C)cc3)c3ccccc23)ccc1C	/	/	7%	/	/
Cc1cc(Br)c2nc3c(c(C(=O)O)c2c1)CCCCC3	52	11%	2.2µM*	157%[15.4 µM]	i
Cn1c(CCN2CCCCC2)nc2cc(NC(=O)COc3ccccc3)ccc21	-24	11%	3%	?	i
CC1CCC(C(C)C)C(OC(=O)Cn2c(-c3ccc(Br)cc3)[n+](C)c3ccccc32)C1 (configuration not stated)	-81*!	7%	0%	0%[15.4 µM]	i
Clc1ccccc1C(c1ccccc1)(c1ccccc1)n1ccnc1	-94*	?	1%	/	i
Cc1ccc(-c2nnc(Nc3ccc4c(c3)OCO4)c3ccccc23)cc1S(N)(=O)=O	-20	28µM*	1%	-1%[15.4 µM]	i
Cc1cc(C(=O)CN2C(=O)C(=O)N(Cc3ccccc3)C2=O)c(C)n1Cc1ccccc1	4	11%	/	-6%	i
COc1ccc2nc(N3CCN(C(=O)C4CC4)CC3)sc2c1	-12	/	0%	/	/
O=S(=O)(c1ccc(-c2cc(C(F)(F)F)on2)s1)N1CCN(c2cccc(Cl)c2)CC1	-2	/	-2%	/	/
CCOCCCNC(=O)c1ccc(Cn2c(=S)[nH]c3c([nH]c4ccc(OC)cc43)c2=O)cc1	-36	-1%	2%	12%	i
Cc1ccc(CN2CCCn3nc(C(=O)NCc4ccc(N(C)C)cc4)cc3C2=O)cc1	-1	/	2%	/	/
CO/N=C(\C(=O)O)c1csc(NC(=O)CCl)n1	4	/	/	/	/
COc1ccccc1N1CCN(C(=S)Nc2ccc(S(=O)(=O)N3CCOCC3)cc2)CC1	-5	32µM*	2%	4%[15.4 µM]	i
COc1ccc(OC)c(NC(=O)Cn2c(CCC(=O)O)ccc2-c2cccs2)c1	1	-14%	-1%	-44%	-119%*
Clc1ccccc1N=C1NN=C(c2cccs2)CS1	-83*	4%	1%	0%[15.4 µM]	i
Cc1ccc(CON=C2CCN(c3ncc(C(F)(F)F)cc3Cl)CC2)cc1	-6	-11%	1%	5%	-112%*
CCN=C1SC(CC(=O)NC(N)=O)C(=O)N1CC (configuration not stated)	-10	16%	0%	29%	-106%*
CCOC(=O)[C@H](CCc1ccccc1)N[C@@H](C)C(=O)N(CC(=O)O)C1Cc2ccccc2C1	-5	/	/	/	/
O=C(Nc1ccc(N2CCN(c3ncccc3C(F)(F)F)CC2)nc1)c1cccs1	-69*	50µM*	3%	3%[15.4 µM]	i
COc1ccc(Nc2nc3ccc(OC)cc3s2)cc1	-7	-10%	0%	-4%[15.4 µM]	i
CCn1c2ccccc2c2cc(/C=N/NC(=O)c3ccncc3)ccc21	-8	/	0%	-2%[15.4 µM]	i
Cc1ccc(NC(=O)CSc2ccccc2NC(=O)c2ccccc2Cl)cc1Cl	0	28µM*	2%	-17%	i
COc1ccc(OC)c(NC(=O)Cn2c(CCC(=O)O)ccc2-c2ccccc2)c1	-35	-11%	-1%	15%	i
Cc1ccc(C(OCC(O)CNC(C)c2ccccc2)c2ccccc2)cc1 (configuration not stated)	-70*	1%	2%	9%[15.4 µM]	i
CC(O)CNC(=O)C(=O)Nc1c2c(nn1-c1ccc(Cl)cc1)CSC2 (configuration not stated)	-8	/	2%	/	/
O=C(C1CCC(CNS(=O)(=O)c2cccc3nsnc23)CC1)N1CC=C(c2ccccc2)CC1 (configuration not stated)	/	35µM*	0%	-14%	i

Screening data deposited in PubChem by National Center for Advancing Translational Sciences (NCATS).
